High-throughput results as filed in PubChem BioAssay.
Cycloheximide cs – affects cycloheximide protein synthesis inhibition readout, counter-screen. hit rate 12% among 300,000. AID 2314. cell reporter, cycloheximide protein synthesis inhibition counterscreen. max response, %; in the data active means max response mostly above about 13%, no sharp cut-off; inactive means mostly below about 14%; further: read at 38.3 µM for the half of the compounds with a filed dose; 0% is about no effect
Shiga toxin inh – Shiga toxin inhibition. Vero cells, Shiga toxin protein synthesis inhibition reporter. inhibition, % at 38.7 µM. hit rate 9.2% among 290,000; in the data active means inhibition mostly above about 28%, no sharp cut-off; inactive means mostly below about 43%; further: 0% is about no effect
Sm TGR block – blocks Schistosoma mansoni thioredoxin glutathione reductase. Q962Y6. purified TGR, DTNB reduction, TNB absorbance 405 nm. Potency, µM (titrated, usually from 114 µM), inactives show top-dose activity change, negative = inhibition, hits mostly inhibitors. hit rate 3% among 360,000. AID 485364; active means well fitted inhibition curve with a large enough effect; inconclusive means small, poorly fitted or top-dose-only effect; inactive means no such curve, though single readings can be large or run the other way; further: potency means the concentration at half of the fitted maximal effect; on the % scale 0 is the no-effect control and ±100 the full control effect; nearly all actives have a fitted effect of over 60% in size
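First, TGR (20 nM dispensed) and NADPH were mixed with compound. Second, a 15 min room-temperature incubation followed. Third, further NADPH and then DTNB were added to start the reaction. Finally, TNB absorbance was monitored kinetically.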
FMDV inh – foot and mouth disease virus antiviral activity; Potency, µM (doses to about 57.9 µM), for the others: top-dose activity change, negative = inhibition, actives largely listed as inhibitors; FMDV antiviral cell-based qHTS; AID 1159524; hit rate 1.2% among 410,000; calls by dose curve; tested in HEK293T cells; further: read-out not given here; potency means the concentration at half of the fitted maximal effect; on the % scale 0 is the no-effect control and ±100 the full control effect; nearly all actives have a fitted effect of over 45% in size
The depositor's hits bear a star; ? = inconclusive; . = no result shown; + = active, no number; [ ] = remark or other dose. An excerpt weighted towards active compounds, which were near 12% of everything screened.

SMILES	Cycloheximide cs	Shiga toxin inh	Sm TGR block	FMDV inh
N/C(=N\OC(=O)c1ccc(Cl)cc1)c1[nH]ncc1Br	64*	95*	-3%	-24%
CCN(CC)CCNC(=O)c1ccc2nc(CCc3ccccc3)oc2c1	.	.	0%	22%
CC1CCN(C(=S)Nc2ccc(F)cc2)CC1	-2	17	-6%	65%
O=C(CSc1ncc(-c2ccccc2)[nH]1)Nc1cccc(C(F)(F)F)c1	.	.	-1%	19%
CCCCNc1nc2c(S(=O)(=O)c3ccc(C)cc3)nnn2c2ccsc12	.	.	-2%	1%
C/C(=N/NC(=O)C1CCCC1)c1ccc(NC(=O)C(F)(F)F)cc1	19*	32	0%	.
CCOCCCNC(=O)c1ccc(NC(=O)N2CCCCc3ccccc32)cc1	.	.	0%	-10%
O=c1[nH]c2ccc(NCc3ccc(-c4ccc(F)cc4)o3)cc2[nH]1	.	.	-3%	-33%
Cc1cc(C)c(OCC(=O)OCCNC(=O)c2cccnc2)c(C)c1	-4	-5	35µM*	0%
NC(=O)c1ccc(NC(=O)COC(=O)c2ccc3c(c2)OCO3)cc1	.	.	-5%	-12%
O=C(Nc1nnc(C2CC2)s1)C1CCCO1 (stereo not given)	12	28	9%	33%
O=C(Nc1ccc(N2CCCC2)cc1)c1cccc(-c2cc3ccccc3oc2=O)c1	8	14	-15%	0%
O=c1oc2cc(O)ccc2cc1-c1ccccc1	38*	54*	1%	0%
COc1ccc(S(=O)(=O)NCC(c2ccco2)S(=O)(=O)c2cccs2)cc1C (stereo not given)	.	.	0.1µM*	41%
O=c1oc(Nc2cccc(F)c2)nc2ccccc12	18*	105*	-8%	-2%
Cc1ccc(NC(=O)CO/N=C/c2ccc(N(C)C)cc2)cc1	10	-10	4%	0%
CC1=NN(C(N)=S)C(=O)C1N=Nc1ccccc1O (stereo not given)	15*	16	0%	23%
CCOC(=O)N1CCc2c(sc(NC(C)=O)c2C(N)=O)C1	.	.	.	-20%
CCC(C)NS(=O)(=O)c1ccc(N2CCCCS2(=O)=O)cc1 (stereo not given)	.	.	2%	-11%
O=[N+]([O-])c1ccc(NNC(=S)Nc2ccccc2)cc1	37*	97*	-26%	-1%
Cc1cc2c(cc1C)N(CC(=O)N1CCCC1)C(=O)CC(c1ccccc1)=N2	33*	56*	1%	85%
O=C(COc1ccccc1)Nc1nnc(-c2ccccc2)o1	-5	-9	0%	9%
O=C(CSc1nnc(-c2cnccn2)n1Cc1ccco1)c1ccccc1	-4	29	35µM*	0%
COc1ccc(NC(=O)CSc2nc3nc(C)c(Cc4ccc(C)cc4)c(C)n3n2)cc1OC	.	.	2%	?
CCc1cc(C(c2ccc(F)cc2)N2CCOCC2)c(NC(=O)c2ccccc2)s1 (stereo not given)	16	21	4µM*	?
SMILES	Cycloheximide cs	Shiga toxin inh	Sm TGR block	FMDV inh
CC1=C(C#N)c2nc(N)c(C#N)c(C)c2/C1=C\c1ccc(-c2ccccc2C(=O)O)o1	4	-6	25µM*	-4%
CCOC(=O)COn1c(-c2cccc(Cl)c2)nc2ccc([N+](=O)[O-])cc21	76*	63*	0%	36%
O=C1NC(=O)C(=Cc2ccc(N3CCN(C(=O)c4ccccc4)CC3)c([N+](=O)[O-])c2)C(=O)N1	-5	-9	11µM*	-17%
CC1CCN(S(=O)(=O)c2ccc3c(c2)N(CC(=O)NCCN(C)C)C(=O)CS3)CC1	.	.	-16%	-12%
Cc1ccc2ccc(C(Nc3ccccc3)c3ccc(F)cc3)c(O)c2n1 (stereo not given)	.	.	.	29%
CCc1nnc(NS(=O)(=O)c2ccc(NC(=O)c3ccc(S(=O)(=O)N(CC)CC)cc3)cc2)s1	-2	-5	1%	2%
O=C(Nc1ccccc1C(=O)N1CCCCC1)c1nsc2ccccc12	.	.	3%	20%
Cc1ccc(NC(=O)C(OC(=O)c2ccc(C=O)cc2)c2ccccc2)cc1Cl (stereo not given)	15*	5	5%	29%
Cc1ccc(Cc2nc3ccccc3nc2SCC(=O)NCc2ccc(F)cc2)cc1	.	.	2%	-19%
COc1cccc(NC(=O)C(=O)NCc2ccncc2)c1	29*	78*	.	46%
CC(=O)c1ccc(N2CCN(C(=O)c3cc(-c4ccc5c(c4)OCO5)nc4ccccc34)CC2)cc1	20*	36*	6%	0%
CCOc1ccc(N2C(=O)N(Cc3ccc(C)cc3C)c3ccccc3S2(=O)=O)cc1	.	.	5%	-13%
O=C(Nc1ccccc1)Nc1nccs1	38*	45*	6%	36%
CS(=O)(=O)c1ccc(Cl)c(C(=O)NC2CCSc3ccccc32)c1 (stereo not given)	22*	37	1%	-11%
Nc1nn(-c2ccccc2)c(N)c1N=Nc1ccccc1F	50*	+	-3%	-9%
CC1CCc2nc(NC(=O)Cc3ccc(Cl)cc3)sc2C1 (stereo not given)	.	.	-3%	18%
CC(=O)Nc1ccc(S(=O)(=O)Nc2nnc(CC(C)(C)C)s2)cc1	22*	76*	-19%	4%
COc1ccc(C(=O)Nc2ccc(SC(F)F)cc2)cc1	49*	98*	9%	10%
CN(C(=O)c1ccccn1)c1nnc(-c2cccnc2)s1	54*	32	-12%	56%
COc1ccc(-c2cc(COc3ccccc3)on2)cc1	49*	67*	1%	20%
O=C(NCCc1ccccc1)C(=O)N/N=C/c1ccc2c(c1)OCO2	5	20	13%	-28%
O=C(Nc1nc(=O)[nH]s1)c1ccccc1	7	2	2%	10%
CCNC(=O)C1(C)CCCN(Cc2csc(-c3ccc(Cl)cc3)n2)C1 (stereo not given)	.	.	.	-19%
COc1ccc(-c2c(C)nc3c(-c4ccsc4)cnn3c2N)cc1	33*	85*	-13%	22%
Cc1ccc2[nH]c3c(=O)n(CC(=O)N4CCN(c5ccccc5F)CC4)ncc3c2c1	.	.	3%	-10%
SMILES	Cycloheximide cs	Shiga toxin inh	Sm TGR block	FMDV inh
N#CC(C(=O)Nc1ccccc1)=C1CCCCC1	15*	16	-12%	.
Nc1c(C(=O)c2ccc(Cl)cc2)sc2nc3c(cc12)CCC3	32*	26	4%	24%
Cc1ccc(N2CCN(S(=O)(=O)c3ccc4oc(=O)c5ncn(C)c5c4c3)CC2)c(C)c1	.	.	7%	-17%
CCOc1ccccc1NC(=O)NC(CC)c1c(-n2cccc2)sc2c1CCN(C)C2 (stereo not given)	.	.	-12%	-11%
COc1ccc(N2CCN(c3nc(NCCc4ccc(OC)c(OC)c4)nc(OC)n3)CC2)cc1	-2	-13	-30%	25µM*
O=C1[C@@H]2C(c3cccnc3)=NO[C@@H]2C(=O)N1c1ccc2ccccc2c1	11	38	3.5µM*	-12%
CN(C)C(CNc1nnnn1-c1ccccc1)c1ccco1 (stereo not given)	-1	-17	45µM*	-17%
Cn1c(SCC(=O)Nc2ccccc2F)nnc1-c1cccs1	26	43*	10%	66%
Cc1ccc(NC(=O)c2ccc(F)cc2F)cc1	.	.	.	31%
Cc1nn(-c2ccccc2)c(OC(=O)C(C)(C)C)c1Sc1ccccc1	.	.	5%	0%
O=[N+]([O-])/C(C(Cl)=C(Cl)Cl)=C1\Nc2ccccc2O1	17*	71*	14µM*	26%
